# Test results: paper PMC4336329 (PLoS ONE, 2015)
# Screen size: about 310,000 compounds; about 14,000 (4.5%) showed an effect of 50% or more. Effects have a minus sign here. Many of the other results were omitted from the sample, so strong results are more common in it than they were.
# Target: human ether-à-go-go-related gene (hERG) potassium channel (human, UniProt Q12809)
# Assay: primary screen, population patch clamp on CHO cells stably expressing hERG; higher = less effect of the substance
# 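Note: peak tail current of the secondary pulse compared with the same well before compound.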
# Chain of human ether-à-go-go-related gene (hERG) potassium channel (Q12809 whole entry, looked up): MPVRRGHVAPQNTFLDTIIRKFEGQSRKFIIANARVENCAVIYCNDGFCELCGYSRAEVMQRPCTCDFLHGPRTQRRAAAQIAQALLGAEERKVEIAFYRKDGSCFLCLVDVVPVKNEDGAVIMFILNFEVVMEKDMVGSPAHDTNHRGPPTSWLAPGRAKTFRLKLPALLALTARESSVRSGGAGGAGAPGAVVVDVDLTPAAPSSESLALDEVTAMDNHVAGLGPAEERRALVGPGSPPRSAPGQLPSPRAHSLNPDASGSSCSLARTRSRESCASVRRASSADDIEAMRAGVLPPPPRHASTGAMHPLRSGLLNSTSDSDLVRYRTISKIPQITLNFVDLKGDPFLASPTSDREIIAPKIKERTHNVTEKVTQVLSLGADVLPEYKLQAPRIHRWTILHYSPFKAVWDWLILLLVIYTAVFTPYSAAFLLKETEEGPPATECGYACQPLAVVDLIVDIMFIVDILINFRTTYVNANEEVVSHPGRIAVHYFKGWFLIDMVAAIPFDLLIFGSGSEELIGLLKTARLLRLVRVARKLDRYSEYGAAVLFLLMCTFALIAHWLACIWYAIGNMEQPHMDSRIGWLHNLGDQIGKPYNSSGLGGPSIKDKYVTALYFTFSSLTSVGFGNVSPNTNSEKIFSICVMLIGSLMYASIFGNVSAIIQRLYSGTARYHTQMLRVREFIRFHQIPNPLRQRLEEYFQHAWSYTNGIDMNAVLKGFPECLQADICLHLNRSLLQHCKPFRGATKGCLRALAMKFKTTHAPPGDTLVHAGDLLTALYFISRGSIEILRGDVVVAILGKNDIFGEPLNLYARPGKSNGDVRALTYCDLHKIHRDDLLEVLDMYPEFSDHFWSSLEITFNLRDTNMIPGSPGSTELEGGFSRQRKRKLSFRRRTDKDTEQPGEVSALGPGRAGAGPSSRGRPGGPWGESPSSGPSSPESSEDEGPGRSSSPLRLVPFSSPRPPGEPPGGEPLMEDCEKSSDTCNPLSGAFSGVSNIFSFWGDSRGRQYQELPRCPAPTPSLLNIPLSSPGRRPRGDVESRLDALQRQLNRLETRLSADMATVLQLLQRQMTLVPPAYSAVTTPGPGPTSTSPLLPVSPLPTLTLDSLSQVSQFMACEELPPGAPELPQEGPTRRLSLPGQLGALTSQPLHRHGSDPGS
row,SMILES,"hERG current change (%, negative = inhibition) at 10uM"
1,O=C(CCCCCn1c(SCc2ccncc2)nc2ccccc2c1=O)NCc1ccco1,-86%
2,Cc1nnc(NC(=O)C2=COCCO2)s1,7.13%
3,Nc1n[nH]c(N)c1N=Nc1ccc(Cl)cc1Cl,19.1%
4,Cc1cc(=O)oc2cc(NC(=O)c3ccccc3OC(F)F)ccc12,26.9%
5,Cc1cccc(N2CCN(C(=O)C3CC(=O)N(C4CCCC4)C3)CC2)c1C (stereo not shown),-57.9%
6,CN1CCN(c2ccc(NC(=O)c3ccc4ccccc4c3)cc2)CC1,-66.1%
7,O=C(COc1ccccc1)Nc1ccc([N+](=O)[O-])cc1,1.57%
8,CC(NC(=O)c1ccco1)c1ccc(-n2ccnc2)cc1 (stereo not shown),-37%
9,CCC(=O)NCc1ccc2[nH]c(C)cc2c1,37%
10,Cc1cc(S(=O)(=O)Nc2ccc3ccccc3c2)c(C)s1,-0.508%
11,COc1ccc2nc(NC(=O)C3CCN(S(=O)(=O)c4cccc5nsnc45)CC3)sc2c1,0.473%
12,COc1ccc(CN2CCC(n3nccc3NC(=O)C3CCCC3)CC2)cc1,-68.9%
13,NC(=O)C1CCN(C2CC(=O)N(Cc3cccs3)C2=O)CC1 (stereo not shown),0.931%
14,COc1ccc(N2CCN(C(=O)c3cccc(NC(=O)c4ccco4)c3)CC2)cc1,-43.8%
15,O=C(Nc1cccc(F)c1)c1cc(-c2ccco2)nc2ccccc12,9.26%
16,Cc1cc(C)cc(NC(=S)NCc2ccc(S(N)(=O)=O)cc2)c1,8.2%
17,COc1ccc(N2CCN(C(=O)Cc3ccc(OC)c(OC)c3)CC2)cc1,6.38%
18,COc1ccc(-c2csc(N3CCC(c4ccccc4)CC3)n2)cc1,23.2%
19,CC1CCN(c2nc3c(=O)[nH]c(N)nc3n2[C@@H]2O[C@H](CO)[C@@H](O)[C@H]2O)CC1,13.6%
20,CN1CCN(CC(=O)Nc2c(C(=O)C3CC3)oc3ccccc23)CC1,-52.4%
21,COc1ccc(OCC(=O)Nc2c(C(=O)N3CCC(N4CCCCC4)CC3)oc3ccccc23)cc1,-87.7%
22,CCCc1cc(=O)c2c(O)cccc2o1,5.41%
23,Cc1cc(C)c(N=Cc2c(O)[nH]c(=O)[nH]c2=O)c(C)c1,11.6%
24,C[C@H](NCCc1ccc(O)cc1)[C@H](O)c1ccc(O)cc1.Cl,6.27%
25,NC(=O)c1cc(-c2csc(NCCc3ccccc3)n2)ccc1O,6.05%
26,O=C(CN1C(=O)S/C(=C\c2ccccc2F)C1=O)NCCCn1ccnc1,-9.34%
27,C[C@]12C[C@H](O)[C@@H]3c4ccc(O)cc4CCC3[C@@H]1CCC2=O (stereo partly shown),9.39%
28,O=C(CN1CCCCCC1)Nc1ccc(Br)cn1,-20.7%

row,SMILES,"hERG current change (%, negative = inhibition) at 10uM"
1,Cc1ccc2nc(SCc3cn4c(C)cc(C)nc4n3)[nH]c2c1,-20.9%
2,COc1ccccc1NC(=S)N1CCC(c2nc3cc(C)c(C)cc3[nH]2)CC1,-21%
3,O=C(CN1CCC(NC(=O)c2ccccc2)CC1)NCc1ccccc1F,-20.6%
4,CC(=O)Nc1ccc(-c2csc(NNC(=O)c3ccccc3)n2)cc1,24.7%
5,CNc1c([N+](=O)[O-])cnn1-c1cccc(Cl)n1,14.4%
6,CCN(CC)c1cc(C)c2cc(NC(=O)c3ccccc3F)ccc2n1,-81.3%
7,CC(O)CNc1cnccn1 (stereo not shown),8.76%
8,COc1ccc(OC)c(CC(=O)O)c1,10.8%
9,CN(c1ccc(OCC(=O)OCC(=O)Nc2ccc(Br)cc2)cc1)S(=O)(=O)c1cccs1,-0.388%
10,CCN(CC)C(=O)C1CCCN(c2ccc([N+](=O)[O-])cc2[N+](=O)[O-])C1 (stereo not shown),-38.3%
11,CC(=O)c1ccc(S(=O)(=O)Nc2cc3c(cc2C(C)=O)OCO3)cc1,21.2%
12,CCn1cc(C(=O)NCCCN2CCCC(C)C2)c(=O)c2cc(S(=O)(=O)N3CCc4ccccc4C3)ccc21 (stereo not shown),-75.7%
13,COc1ccc(CN2C(=O)c3ccccc3C2=O)cc1C(=O)Nc1ccccc1N1CCOCC1,-10.7%
14,CCN1C(=O)N[C@@H](c2ccccc2)C(C(=O)OC)=C1C,-1.67%
15,CCN1CCN(C(=O)/C(=C/c2ccco2)NC(=O)c2ccccc2)CC1,-70.4%
16,N#CCc1cc2ccc3cccc4ccc(c1)c2c34,16.2%
17,CCOc1nc(C)ccc1-c1noc(-c2ccccc2OC)n1,12.7%
18,C=CCc1ccccc1OCC(O)CN1CCN(CCN2C(=O)c3cccc4cccc(c34)C2=O)CC1.Cl (stereo not shown),-57.8%
19,CSc1ccc(C#N)cc1NC(=O)c1ccccc1,-36.5%
20,CN(CCOc1ccccc1)C(=O)C1CCN(C(=O)c2ccc(Cl)cc2)CC1,-47.9%
21,COC(=O)c1ccc(Oc2cc(C)nc(-n3nc(C)cc3C)n2)cc1,-22.4%
22,CC(Sc1nnc(-c2ccc(OC(F)F)cc2)n1N)C(=O)NCC1CCCO1 (stereo not shown),-24.2%
23,CSc1ccc(CN2CCC(CO)(CCOc3ccccc3)CC2)cc1,-78.4%
24,Cc1cc(OCCOCCNC(C)C)cc(C)c1Cl.O=C(O)C(=O)O,-47.3%
25,COc1ccc(Cn2c(=S)[nH]c3cc(C(=O)N4CCCCC4)ccc3c2=O)cc1,13.3%
26,Br.CCN(CC)CCn1c(=N)n(CC(=O)c2ccc(C)cc2)c2ccccc21,-40.8%
27,CC(C)(C)c1nc2c(Br)cc(Br)cc2c(=O)o1,18.9%
